Test results published in PubChem BioAssay AID743255 (National Center for Advancing Translational Sciences (NCATS), 2014).
About 910 (0.23%) of roughly 390,000 compounds were called active. Roughly 5% stayed inconclusive and do not appear here. The call rests on the fitted dose curve; in most records, active means well fitted inhibition curve with a large enough effect; inconclusive means small, poorly fitted or top-dose-only effect; inactive means no such curve, though single readings can be large or run the other way. The full list was thinned out, with actives kept by preference.

Target: Ubiquitin carboxyl-terminal hydrolase 1 (Homo sapiens) (UniProt O94782)
Experiment: Inhibitors of USP1/UAF1: Primary Screen; further: nearly all actives have a fitted effect of over 60% in size
Settings: recombinant USP1/UAF1, Ub-Rhodamine cleavage fluorescence; series mostly up to 57.1 µM
In short: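 USP1/UAF1 complex at 1 nM was preincubated with compound for 15 min at room temperature, then Ub-Rho substrate (150nM final) was added. Fluorescence (480/540 nm) was read kinetically, 6 reads every 60 seconds.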
Potency means the concentration at half of the fitted maximal effect.

Chain of Ubiquitin carboxyl-terminal hydrolase 1 (Homo sapiens) (O94782 whole entry, looked up): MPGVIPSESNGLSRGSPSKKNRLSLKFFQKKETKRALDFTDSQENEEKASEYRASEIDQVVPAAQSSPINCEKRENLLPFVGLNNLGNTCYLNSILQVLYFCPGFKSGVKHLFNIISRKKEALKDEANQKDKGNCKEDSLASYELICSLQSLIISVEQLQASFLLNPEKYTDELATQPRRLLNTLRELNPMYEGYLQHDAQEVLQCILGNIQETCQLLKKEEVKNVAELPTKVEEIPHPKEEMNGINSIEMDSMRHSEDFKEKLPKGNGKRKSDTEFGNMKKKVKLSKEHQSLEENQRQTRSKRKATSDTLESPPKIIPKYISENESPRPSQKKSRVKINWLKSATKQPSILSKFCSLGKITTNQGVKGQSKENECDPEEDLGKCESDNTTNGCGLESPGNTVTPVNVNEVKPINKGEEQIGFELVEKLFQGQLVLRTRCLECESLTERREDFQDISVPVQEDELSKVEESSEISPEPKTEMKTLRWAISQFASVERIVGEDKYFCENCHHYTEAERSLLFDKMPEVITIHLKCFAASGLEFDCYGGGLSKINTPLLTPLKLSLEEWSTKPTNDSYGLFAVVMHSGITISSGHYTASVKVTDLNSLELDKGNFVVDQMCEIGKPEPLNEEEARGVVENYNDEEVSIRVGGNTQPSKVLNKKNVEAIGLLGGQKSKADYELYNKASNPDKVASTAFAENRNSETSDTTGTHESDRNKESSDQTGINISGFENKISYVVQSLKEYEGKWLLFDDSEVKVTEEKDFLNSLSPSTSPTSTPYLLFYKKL

Potency, inactive:
CCCC(=O)Nc1cc(C(=O)NCc2ccc(OC)cc2)ccc1S(=O)(=O)c1ccc(Cl)cc1
Fc1ccc(CN2CCc3nc(Nc4ccccc4)ncc3C2)cc1F
CN(C(=O)c1ccc2c(c1)N(Cc1cccc(Cl)c1)C(=O)c1ccccc1S2=O)C1CCCCC1 (stereo not drawn)
COc1ccc(S(=O)(=O)Nc2cc3c(C(=O)OC(C)C)c(C)oc3c3ccccc23)cc1
Cc1oc(-c2ccccc2)nc1Cn1c(SCc2cccc(C(F)(F)F)c2)nc2cccnc21
Cc1ccc(CCNC(=O)c2nnc(Cc3cccc(F)c3)o2)cc1
CCCN1CCc2nc(N3CCN(C)CC3)ncc2C1
Cc1ccc(OCC(=O)Nc2ccc(Cl)c(-c3nc4ccccc4[nH]3)c2)cc1C
Cc1ccc(S(=O)(=O)N2CCCc3cc(NS(=O)(=O)c4cc(C)ccc4C)ccc32)cc1
Cc1oc2ncnc(N3CCOCC3)c2c1C(=O)NCCc1ccccc1
Fc1ccc(Nc2nc(SCc3ccccc3Cl)nc3ccccc23)cc1
CC(C)NC(=O)c1nn(-c2ccccc2F)nc1CO
CCOc1ccc(CCNC(=O)c2cc3c(=O)n(C)c4ccccc4c3n2C)cc1
CCc1ccc(CNC(=O)c2cc3c(=O)n(CC)c4ccccc4c3s2)cc1
O=C(O)c1ccc(Cn2c(SCc3ccc(F)cc3)nc3ccncc32)cc1
COc1ccc(OC)c2sc(N3CCN(C(=O)C4COc5ccccc5O4)CC3)nc12 (stereo not drawn)
CCN(CC)CCNC(=O)Cn1ncc2c3ccccc3n(Cc3ccccc3C)c2c1=O
O=C(NCC(c1ccco1)S(=O)(=O)c1cccs1)c1ccc(F)cc1 (stereo not drawn)
CCOC(=O)c1c(C)[nH]c(CCC(=O)Nc2ccc(OC)c(OC)c2)c1C
COCCn1c(N)c(NCc2ccccc2)c(=O)[nH]c1=O
O=C(CC1N=C2c3ccccc3N=C(SCc3cccc(Cl)c3)N2C1=O)NCc1ccc2c(c1)OCO2 (stereo not drawn)
Cc1cc(C)c(/C=C/c2onc(C)c2S(=O)(=O)N2CCC(C(=O)Nc3ccc(Cl)cc3C)CC2)c(C)c1
CCOc1ccc(CNC(=O)c2cccc(Nc3nc4ccccc4n4nnnc34)c2)cc1OC
Cc1ccc2onc(CC(=O)N3CCN(c4ccc(Cl)cc4)CC3)c2c1
Cc1ccc(S(=O)(=O)/N=S(\C)C(C)C)cc1 (stereo not drawn)
COc1ccc(C)cc1N(CC(=O)N1CCC(C)CC1)S(=O)(=O)c1ccc(C)cc1
CCN(Cc1ccccc1)C(=O)c1cn(-c2cccc(OC)c2)c(=O)c2ccccc12
COc1cccc(CNC(=O)CCC(=O)N2CC3CCCN3c3ccccc32)c1 (stereo not drawn)
COc1ccccc1NC(=O)c1cc(S(=O)(=O)NCCc2ccccc2)ccc1F
O=C(CSc1nccn1-c1ccc(F)cc1)Nc1cccc2ccccc12
CCC(=O)Nc1ccc(C)cc1-c1nc2ccccc2n(Cc2ccccc2)c1=O
O=C(OCc1cc(=O)n2nc(C3CC3)sc2n1)c1ccccc1Cl
COc1ccc(N2CCN(C3CCCCC3NS(=O)(=O)c3ccccc3)CC2)cc1 (stereo not drawn)
O=C(CSc1oc(-c2ccc(F)cc2)nc1S(=O)(=O)c1ccc(Br)cc1)NC1CCCCC1
Cc1ccccc1C(=O)N1CCC(C(=O)Oc2ccc(C#N)cc2)CC1
COc1ccc([N+](=O)[O-])cc1C1NN=C(c2cccc3ccccc23)S1 (stereo not drawn)
COc1ccc(CCNC(=O)c2cc(=O)c3c(C)cc(C)cc3o2)cc1OC
CCN1C(=O)c2ccccc2S(=O)c2ccc(C(=O)NCc3ccc(F)cc3)cc21 (stereo not drawn)
COc1ccc(-n2c(SC)nc3sc4c(c3c2=O)CCN(C(C)=O)C4)cc1
CC(C)(C)OC(=O)N1CCC(c2c(C(=O)NCCc3ccsc3)cnn2-c2ccc(F)cc2F)CC1
O=S(=O)(c1ccccc1)c1nc(-c2ccc(Cl)cc2Cl)oc1N1CCCCC1
Cc1ccc(-c2nnc(Nc3ccc(OCC(N)=O)cc3)c3ccccc23)cc1S(=O)(=O)NCC1CCCO1 (stereo not drawn)
CCCN(CCC)C(=O)C1CCCN(c2ncnc3c2nc2n3CCCCC2)C1 (stereo not drawn)
COc1ccccc1NC(=O)c1sc2nc(C)c(C(=O)Nc3ccc(Cl)cc3)c(-c3ccc(Br)cc3)c2c1N
COc1ccc(Cc2nc3ccc(C(=O)NCc4ccccc4Cl)cc3o2)cc1
Cc1c(C(=O)N2CCCC2)oc2c1-c1nn(CC(=O)NCc3ccc(OC(C)C)cc3)cc1CC2
COc1cc(OC)c(NC(=O)c2cnc(N3CCCC3)nc2C)cc1Cl
CCOC(=O)c1c(NC(C)=O)c2c3c(sc2n1Cc1c(C)cc(C)cc1C)CCCC3
CC1Cc2cc(S(=O)(=O)CCC(=O)Nc3ccc(F)c(Cl)c3)ccc2N1C(=O)C1CC1 (stereo not drawn)
O=S(=O)(NCC(c1ccccc1)N1CCc2ccccc21)c1ccccc1 (stereo not drawn)
CCOC(=O)c1c(S(=O)(=O)N2CCCC(C(=O)NCc3ccc(F)cc3)C2)c(C)n(CC)c1C (stereo not drawn)
O=C(C1CCC(Cn2c(=O)c3sccc3n(Cc3ccccc3F)c2=O)CC1)N1CCCCC1 (stereo not drawn)
CCOc1ccc(CCNC(=O)Cn2nc(CC)n3c(cc4sc(CC)cc43)c2=O)cc1OCC
COc1cccc(C(=O)Nc2ccc3oc(-c4ccc5ccccc5c4)nc3c2)c1
COc1ccc(NS(=O)(=O)c2ccc(N3CCOCC3)c(NC(=O)c3ccccc3Br)c2)cc1
CCS(=O)(=O)c1nc(S(=O)(=O)c2ccc(C)cc2)c(NCc2ccc(Cl)cc2)s1
COc1ccc(-c2cn3c(n2)sc2cc(C(=O)Nc4ccc(F)cc4)ccc23)cc1
CCOC(=O)c1cccc(NC(=O)C(Cc2ccccc2)NS(=O)(=O)c2cccc3nsnc23)c1 (stereo not drawn)
CCCN1CCN(CCCNC(=O)c2cnn(-c3ccc(C)cc3)c2-n2cccc2)CC1
CCCN(CCC)C(=O)Cn1c(=O)n(-c2ccc(Cl)cc2)c(=O)c2c3c(sc21)CCCCC3
CC(NC(=O)c1cc(Sc2ccc(F)cc2F)nc2ccccc12)c1ccccc1 (stereo not drawn)
CCOC(=O)c1c(NC(=O)/C=C/c2ccc(OC)cc2)sc2c1CCC(C)C2 (stereo not drawn)
O=C(NCC(c1cccnc1)N1CCc2ccccc21)c1cccc(C(F)(F)F)c1 (stereo not drawn)
NC(=O)c1ccc(N2CCOCC2)nc1
CCc1ccc(NC(=O)c2cc(S(=O)(=O)N3CCCC(C)C3)cn2C)cc1 (stereo not drawn)
CSc1nn(Cc2cccc(C)c2)c(N)c1S(=O)(=O)c1ccccc1
COc1ccc(CCNC(=O)c2cc3cccc4c3n2CC(C)S4)c(OC)c1OC (stereo not drawn)
COc1ccc(NC(=O)CCCN2C(=O)CCn3nc(-c4cn(C)c5ccccc45)cc32)cc1OC
COc1cccc2c1cc1c(=O)n(CC(=O)N3CCN(c4cccc(Cl)c4)CC3)nc(C)n12
COc1ccc(NC(=O)CSc2nc3ccccc3[nH]2)cc1
CCCN1C(=O)C(O)(CC(=O)c2ccc(CC)cc2)c2cc(Br)ccc21 (stereo not drawn)
CCC(=O)N1CCc2cc(Br)cc(S(=O)(=O)Nc3ccc(C)cc3C)c21
O=C(CSCc1cnn(-c2ccccc2)c1-n1cccc1)NCc1ccccc1Br
COc1ccc(Cn2ccn(CC(=O)Nc3cc(C)ccc3C)c(=O)c2=O)cc1
CCSc1nnc(NC(=O)c2cc(=O)c3cc(C)c(C)cc3o2)s1
COc1ccccc1-c1cc(C(F)(F)F)nc(S(=O)(=O)CCCC(=O)Nc2ccc(F)cc2F)n1
Cc1ccc(O)c(NC(=O)c2cc(-c3ccc(F)cc3)no2)c1
O=C(NCc1ccccc1)c1cc(-c2cccc(Cl)c2)on1
COc1ccc(Cc2nc3ccc(C(=O)NCc4ccc(OC)cc4OC)cc3o2)cc1
COc1ccc(S(=O)(=O)NCC(c2ccc(N(C)C)cc2)N2CCc3ccccc32)cc1OC (stereo not drawn)
O=C1OC(NC(=O)c2ccccc2)C(N2CCOCC2)=C1Cl (stereo not drawn)
Cc1c(NC(=O)Nc2ccc(F)c(Cl)c2)c(=O)n(-c2ccccc2)n1C
CCOc1ccc(CCNC(=O)c2c(C)oc3ncn(C)c(=O)c23)cc1
Cc1ccc(-c2cnc(NCc3ccc(C(C)C)cc3)n2C)cc1
O=C(CC(c1cccs1)N1Cc2ccccc2C1=O)Nc1ccc(F)c(F)c1 (stereo not drawn)
O=C(CCn1c(=O)c2sccc2n(Cc2ccc(F)cc2)c1=O)NCc1ccc2c(c1)OCO2
CCc1ccc(NC(=O)c2cnc3c(-c4ccccc4)c(C)nn3c2C)cc1
C#CCOCCOCCOCCNc1nc(N2CCOCC2)nc(N2CCN(C(=O)[C@H](Cc3ccc(O)cc3)n3cc(CCO)nn3)CC2)n1
Cc1ccc(Cl)cc1N(C)C(=O)C1CCCN(c2ncnc3onc(-c4ccc(F)cc4)c23)C1 (stereo not drawn)
COc1ccc(N2CCN(C(=O)CSCc3nc(-c4ccccc4Cl)oc3C)CC2)cc1
CCc1nn(CC(=O)N2CCN(c3cccc(C(F)(F)F)c3)CC2)c(=O)c2cc3occc3n12
O=C(CSc1nccn1C1CCCC1)Nc1cc(C(F)(F)F)ccc1Cl
CCN(CC)c1ccc(NC(=O)CN2C(=O)c3cccnc3Oc3ccc(Cl)cc32)c(C)c1
CCCCNC(=O)c1cc(-c2ccc(Cl)c(Cl)c2)on1
CCOC(=O)N1CCc2c(sc3c2C(=O)NC(c2ccccc2F)N3)C1 (stereo not drawn)
COc1ccc(OC)c(-c2noc(N3CCN(c4cc(Cl)ccc4C)CC3)n2)c1
CC1=C(C(=O)OCC(C)C)C(c2ccc(OCc3ccccc3)cc2)N2C(=O)CCSC2=N1 (stereo not drawn)
Cc1ccc2c(=O)c(C(=O)c3ccc(F)cc3)cn(CC(=O)NC3CCCCC3)c2n1
Cc1nc(SCCOc2ccc(Cl)cc2)[nH]c(=O)c1Cc1ccccc1

Potency, active:
CCN(CC)CCCC(C)n1c2nc(=O)[nH]c(=O)c-2nc2cc(Cl)ccc21 (stereo not drawn) 25.1 µM
Oc1ccc2ccc3cccc[n+]3c2c1 28.2 µM
O=C1Nc2ccc([N+](=O)[O-])cc2C1=Nc1cccc(CO)c1 25.1 µM
COc1cc(/C=C2/C(=O)NN(c3cccc(Cl)c3)C2=O)cc(Br)c1O 28.2 µM
CCCCCCc1cc2cc(-c3nnc(-c4ccccc4)o3)c(=O)oc2cc1O 8.91 µM
Cc1ccc(S(=O)(=O)/N=C2\C=C(NS(=O)(=O)c3ccc(C)cc3)C(=O)c3ccccc32)cc1 20 µM
Brc1ccc(C2=CC(c3ccco3)n3ncnc3N2)cc1 (stereo not drawn) 31.6 µM
Oc1c(C=Nc2cccc3nsnc23)ccc2ccccc12 25.1 µM
CCN(CCCNC(=O)c1cc2c(=O)n(CC)c3ccccc3c2s1)Cc1ccccc1 28.2 µM
CC(C)n1cnc2c(NCc3ccccc3)cc(OCC3CCN(C)CC3)cc21 17.8 µM
CC1(OC(=O)C2CCCC2)C(=O)C=C2C=C(c3ccc(C#N)cc3)OC=C2C1=O (stereo not drawn) 31.6 µM
O=C(/C=C(O)/C=C/c1ccc(O)cc1)/C=C/c1ccc(O)cc1 28.2 µM
CCOC(=O)CC1C(=O)NCCN1c1nc2c(C)cccn2c(=O)c1/C=C1\SC(=S)N(C(C)CC)C1=O (stereo not drawn) 8.91 µM
CC(=O)N(C1=C(Cl)C(=O)c2ccccc2C1=O)c1ccc(C(=O)O)cc1 14.1 µM
